Results reported in paper PMC5540273 (PLoS ONE, 2017).

Assays:
Conditions in all cases: concentration: 1 μM, replicates: in singlicate; n = 1
[1] = tested on: CAMK1B
[2] = tested on: CAMK1D
[3] = tested on: CAMK1G
[4] = tested on: CAMK1
[5] = tested on: CAMK2A
[6] = tested on: CAMK2B
[7] = tested on: CAMK2D
[8] = tested on: CAMK2G
[9] = tested on: CAMK4
[10] = tested on: CAMKK1
[11] = tested on: CAMKK2
[12] = tested on: CASK
[13] = tested on: T1, CDC2L1
T1 construct: gene CDK11B

[14] = tested on: CDC2L2
[15] = tested on: T2, CDC2L5
T2 construct: gene CDK13

[16] = tested on: T3, CDK11
T3 construct: gene CDK19

[17] = tested on: CDK2
[18] = tested on: CDK3
[19] = tested on: CDK4-cyclinD1
[20] = tested on: CDK4-cyclinD3
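Also: KINOMEscan kinase panel screen.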

SMILES	%Inh [1] [%]	%Inh [2] [%]	%Inh [3] [%]	%Inh [4] [%]	%Inh [5] [%]	%Inh [6] [%]	%Inh [7] [%]	%Inh [8] [%]	%Inh [9] [%]	%Inh [10] [%]	%Inh [11] [%]	%Inh [12] [%]	%Inh [13] [%]	%Inh [14] [%]	%Inh [15] [%]	%Inh [16] [%]	%Inh [17] [%]	%Inh [18] [%]	%Inh [19] [%]	%Inh [20] [%]
COC(=O)c1c(-c2ccccc2)c2cc(OC)ccc2c(=O)n1Cc1ccccc1	0	20	20	19	15	0	13	18	0	16	17	0	7	3	0	12	2	10	0	0
O=C1NC(=O)C(N2CCc3ccccc32)=C1c1ccccc1Cl [SB-373598]	41	65	0	67	20	0	18	22	10	4	4	0	0	3	0	12	16	0	14	15
O=C(O)COc1ncnc2cc(-c3ccc4[nH]ncc4c3)sc12	7	0	31	0	0	0	26	17	7	34	24	0	8	0	5	21	0	20	1	0
CC1=C(C(=O)Nc2cc3cn[nH]c3cc2F)C(c2ccc(C(F)(F)F)cc2)CC(=O)N1 (centres unmarked) [GSK429286]	8	7	0	0	0	0	0	24	0	17	14	43	0	13	0	7	0	18	0	0
O=c1cc(N2CCOCC2)nc2n(Cc3cccc(Cl)c3Cl)ccn12 [GSK2286295]	8	18	0	14	0	0	5	9	0	14	16	9	13	16	0	23	0	0	0	0
Fc1cc(Cl)ccc1Nc1ccnc2cc(I)ccc12 [GW551191]	5	0	0	0	0	0	1	14	0	0	0	24	0	0	0	16	0	0	0	0
Cc1ccccc1-n1cnc2c(N)ncnc21 [SKF-97510]	0	5	0	0	24	14	4	4	0	1	8	0	0	1	0	0	0	0	0	0
CCn1c(-c2ccccn2)nc2cnccc21 [SB-736398]	34	0	0	0	0	0	0	0	0	0	0	2	27	0	100	0	0	0	0	3
Nc1ncnc2[nH]c(-c3ccccc3)nc12 [AH5015]	29	13	0	0	0	0	0	0	0	0	0	15	0	5	0	0	0	2	0	11
Cc1ccc(-c2cc(-c3c[nH]nc3-c3ccccn3)ccn2)cc1 [GW684088]	55	13	14	9	2	0	16	25	0	30	26	0	0	17	0	16	0	0	28	0
